Data published in the supplement of paper PMC10849652.
The full data set covers some 7,900 targets. This sample favours those with a hit. About 0.6% of all pairs of compound and target were hits. Values without a mark were called inactive.

Compound: Cc1sc2c(c1C)C(c1ccc(Cl)cc1)=N[C@@H](CC(=O)OC(C)(C)C)c1nnc(C)n1-2
Test: log2 fold change, soluble protein after heating vs DMSO (PISA); higher = thermal stabilisation; K562 cells, 10 uM, 30 min; active = over 0.2 and 3.5 SD of the protein, either way, in both replicates (recomputed)
Method in brief: (§1)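 Quantification of soluble protein used TMTpro 16plex LC-MS/MS, with channel sums equalised. Samples were the supernatant after 21,000xg for 90 min of pooled aliquots from K562 cells (2×10^6 cells/mL) treated with 10 μM compound for 30 min, heated for 3 min over 48°C-58°C, and extracted in PBS with 0.5% NP-40 at 4°C. Values, from duplicates, describe thermal stability against control samples on a log2 fold-change scale.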

UniProt Q8WUI4, sequence (Q8WUI4 whole entry, looked up): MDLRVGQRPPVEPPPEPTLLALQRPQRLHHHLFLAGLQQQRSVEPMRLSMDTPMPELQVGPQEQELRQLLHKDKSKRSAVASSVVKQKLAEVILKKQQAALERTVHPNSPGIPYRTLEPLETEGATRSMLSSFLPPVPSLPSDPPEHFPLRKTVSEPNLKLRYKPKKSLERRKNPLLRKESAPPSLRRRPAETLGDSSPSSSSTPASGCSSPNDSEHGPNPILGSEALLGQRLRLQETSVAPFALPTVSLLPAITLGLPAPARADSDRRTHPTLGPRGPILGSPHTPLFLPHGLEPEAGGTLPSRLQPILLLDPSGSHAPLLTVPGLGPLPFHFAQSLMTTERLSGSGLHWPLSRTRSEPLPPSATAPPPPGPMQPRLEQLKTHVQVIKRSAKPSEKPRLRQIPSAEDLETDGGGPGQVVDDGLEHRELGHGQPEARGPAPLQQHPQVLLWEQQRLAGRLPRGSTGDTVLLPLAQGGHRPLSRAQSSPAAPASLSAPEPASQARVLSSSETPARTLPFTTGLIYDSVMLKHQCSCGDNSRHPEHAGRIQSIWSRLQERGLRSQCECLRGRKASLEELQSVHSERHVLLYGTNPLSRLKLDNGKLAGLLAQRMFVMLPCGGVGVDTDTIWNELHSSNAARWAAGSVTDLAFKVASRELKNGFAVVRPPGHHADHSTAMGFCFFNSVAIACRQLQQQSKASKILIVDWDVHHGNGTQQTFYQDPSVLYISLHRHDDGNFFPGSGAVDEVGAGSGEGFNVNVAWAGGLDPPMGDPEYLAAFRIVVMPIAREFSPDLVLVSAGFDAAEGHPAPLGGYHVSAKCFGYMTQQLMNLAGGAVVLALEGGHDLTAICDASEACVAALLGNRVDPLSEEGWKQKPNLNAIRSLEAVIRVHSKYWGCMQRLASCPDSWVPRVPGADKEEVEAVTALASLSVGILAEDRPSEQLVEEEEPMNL
UniProt Q9NP66, sequence (Q9NP66 whole entry, looked up): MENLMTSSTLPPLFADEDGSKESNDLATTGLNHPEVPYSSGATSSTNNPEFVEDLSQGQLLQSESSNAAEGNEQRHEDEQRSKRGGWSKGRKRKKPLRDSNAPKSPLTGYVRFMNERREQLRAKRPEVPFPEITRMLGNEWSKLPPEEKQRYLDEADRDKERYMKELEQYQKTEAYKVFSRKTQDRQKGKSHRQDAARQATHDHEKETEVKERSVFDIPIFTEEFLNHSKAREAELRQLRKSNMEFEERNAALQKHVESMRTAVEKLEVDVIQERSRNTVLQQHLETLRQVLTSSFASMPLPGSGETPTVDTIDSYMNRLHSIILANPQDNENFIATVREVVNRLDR
UniProt P08236, sequence (P08236 whole entry, looked up): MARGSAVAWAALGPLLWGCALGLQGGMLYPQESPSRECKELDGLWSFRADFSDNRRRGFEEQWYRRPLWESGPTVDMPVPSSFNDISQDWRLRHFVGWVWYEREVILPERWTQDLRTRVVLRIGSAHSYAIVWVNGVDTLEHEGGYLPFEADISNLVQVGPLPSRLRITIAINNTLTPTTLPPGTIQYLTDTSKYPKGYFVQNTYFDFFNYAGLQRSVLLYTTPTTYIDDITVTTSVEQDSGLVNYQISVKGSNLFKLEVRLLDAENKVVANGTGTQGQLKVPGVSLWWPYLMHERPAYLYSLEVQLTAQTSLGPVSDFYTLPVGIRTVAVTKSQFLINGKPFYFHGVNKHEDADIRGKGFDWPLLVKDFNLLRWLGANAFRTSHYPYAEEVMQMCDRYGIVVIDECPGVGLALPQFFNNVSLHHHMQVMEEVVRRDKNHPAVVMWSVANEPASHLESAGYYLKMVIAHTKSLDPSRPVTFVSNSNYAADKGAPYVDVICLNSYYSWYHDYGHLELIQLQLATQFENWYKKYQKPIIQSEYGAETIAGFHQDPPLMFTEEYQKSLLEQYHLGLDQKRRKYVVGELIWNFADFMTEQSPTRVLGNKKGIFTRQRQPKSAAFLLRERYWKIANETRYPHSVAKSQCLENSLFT
UniProt Q13889, sequence (Q13889 whole entry, looked up): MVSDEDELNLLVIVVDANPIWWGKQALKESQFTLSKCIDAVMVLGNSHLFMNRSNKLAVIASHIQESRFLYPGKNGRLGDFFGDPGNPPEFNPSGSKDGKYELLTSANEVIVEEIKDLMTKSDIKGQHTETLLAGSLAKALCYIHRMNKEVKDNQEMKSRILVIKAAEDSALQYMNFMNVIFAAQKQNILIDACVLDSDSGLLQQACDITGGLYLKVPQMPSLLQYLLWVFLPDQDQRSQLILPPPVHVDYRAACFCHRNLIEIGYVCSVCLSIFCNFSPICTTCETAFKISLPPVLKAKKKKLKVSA
UniProt Q92917, sequence (Q92917 whole entry, looked up): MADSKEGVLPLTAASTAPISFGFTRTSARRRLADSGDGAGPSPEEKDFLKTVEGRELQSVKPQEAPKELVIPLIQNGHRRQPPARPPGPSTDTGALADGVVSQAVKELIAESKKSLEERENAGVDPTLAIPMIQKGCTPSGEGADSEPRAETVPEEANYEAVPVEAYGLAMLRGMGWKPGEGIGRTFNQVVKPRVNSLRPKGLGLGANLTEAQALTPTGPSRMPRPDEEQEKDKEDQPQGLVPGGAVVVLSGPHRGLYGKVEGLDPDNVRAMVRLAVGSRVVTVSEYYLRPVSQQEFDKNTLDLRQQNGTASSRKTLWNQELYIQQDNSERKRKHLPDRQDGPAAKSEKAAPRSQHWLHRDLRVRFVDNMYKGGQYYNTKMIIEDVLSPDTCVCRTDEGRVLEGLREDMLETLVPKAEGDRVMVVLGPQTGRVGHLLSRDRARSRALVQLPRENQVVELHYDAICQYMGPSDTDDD
UniProt Q53FT3, sequence (Q53FT3 whole entry, looked up): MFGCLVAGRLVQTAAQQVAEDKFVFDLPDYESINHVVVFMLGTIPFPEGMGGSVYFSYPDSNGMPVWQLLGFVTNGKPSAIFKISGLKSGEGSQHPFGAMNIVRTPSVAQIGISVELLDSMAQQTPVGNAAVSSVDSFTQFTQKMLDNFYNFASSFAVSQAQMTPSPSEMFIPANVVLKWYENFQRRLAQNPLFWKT
UniProt Q53R41, sequence (Q53R41 whole entry, looked up): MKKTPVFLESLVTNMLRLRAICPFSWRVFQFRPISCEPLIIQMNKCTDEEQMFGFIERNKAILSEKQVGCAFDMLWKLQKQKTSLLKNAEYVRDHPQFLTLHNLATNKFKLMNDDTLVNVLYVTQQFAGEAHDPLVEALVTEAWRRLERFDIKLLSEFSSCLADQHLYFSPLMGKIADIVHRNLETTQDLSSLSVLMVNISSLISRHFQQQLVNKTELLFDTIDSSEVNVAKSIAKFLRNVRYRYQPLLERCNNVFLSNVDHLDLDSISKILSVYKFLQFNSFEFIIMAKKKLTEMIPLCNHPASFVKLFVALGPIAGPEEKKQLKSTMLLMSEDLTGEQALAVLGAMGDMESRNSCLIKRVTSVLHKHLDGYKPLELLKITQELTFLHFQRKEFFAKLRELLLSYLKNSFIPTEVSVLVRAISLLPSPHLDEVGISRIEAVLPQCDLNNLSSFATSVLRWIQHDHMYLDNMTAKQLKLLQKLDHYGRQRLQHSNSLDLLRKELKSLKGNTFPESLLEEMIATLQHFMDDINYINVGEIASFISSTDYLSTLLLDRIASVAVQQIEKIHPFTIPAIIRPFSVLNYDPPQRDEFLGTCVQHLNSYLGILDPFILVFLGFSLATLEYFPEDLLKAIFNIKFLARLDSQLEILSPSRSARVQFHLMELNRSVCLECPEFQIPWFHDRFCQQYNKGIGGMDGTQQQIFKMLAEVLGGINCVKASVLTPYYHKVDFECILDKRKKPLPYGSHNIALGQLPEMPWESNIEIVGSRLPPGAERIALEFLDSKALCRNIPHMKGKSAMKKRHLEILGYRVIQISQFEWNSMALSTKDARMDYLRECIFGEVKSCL
UniProt Q9UQC2, sequence (Q9UQC2 whole entry, looked up): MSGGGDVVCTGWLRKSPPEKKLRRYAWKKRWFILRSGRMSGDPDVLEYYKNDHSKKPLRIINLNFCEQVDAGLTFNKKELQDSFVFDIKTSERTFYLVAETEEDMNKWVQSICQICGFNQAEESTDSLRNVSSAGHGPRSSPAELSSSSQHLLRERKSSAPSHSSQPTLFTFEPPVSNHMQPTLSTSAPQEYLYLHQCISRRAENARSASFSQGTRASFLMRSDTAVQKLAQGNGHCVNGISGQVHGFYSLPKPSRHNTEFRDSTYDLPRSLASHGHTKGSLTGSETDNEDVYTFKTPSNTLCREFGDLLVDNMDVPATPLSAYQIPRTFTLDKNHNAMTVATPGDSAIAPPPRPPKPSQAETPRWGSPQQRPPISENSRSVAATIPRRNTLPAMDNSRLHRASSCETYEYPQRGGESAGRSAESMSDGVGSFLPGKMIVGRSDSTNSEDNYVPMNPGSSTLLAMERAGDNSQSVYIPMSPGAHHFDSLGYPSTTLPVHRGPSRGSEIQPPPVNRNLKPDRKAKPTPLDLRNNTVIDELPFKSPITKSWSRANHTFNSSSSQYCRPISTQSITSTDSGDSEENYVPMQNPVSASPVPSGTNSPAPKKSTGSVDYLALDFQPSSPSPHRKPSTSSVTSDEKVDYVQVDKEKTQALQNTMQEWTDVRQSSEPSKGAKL
UniProt P50213, sequence (P50213 whole entry, looked up): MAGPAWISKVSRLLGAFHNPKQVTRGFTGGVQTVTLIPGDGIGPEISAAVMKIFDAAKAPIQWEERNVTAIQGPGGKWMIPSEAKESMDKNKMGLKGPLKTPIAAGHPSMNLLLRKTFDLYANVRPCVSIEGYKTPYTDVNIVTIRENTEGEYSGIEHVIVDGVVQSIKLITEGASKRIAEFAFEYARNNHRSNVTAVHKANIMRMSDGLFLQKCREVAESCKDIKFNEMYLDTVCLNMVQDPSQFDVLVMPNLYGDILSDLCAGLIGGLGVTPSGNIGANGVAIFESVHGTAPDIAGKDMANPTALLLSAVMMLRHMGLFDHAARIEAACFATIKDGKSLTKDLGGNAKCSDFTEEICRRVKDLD
UniProt Q9Y3D6, sequence (Q9Y3D6 whole entry, looked up): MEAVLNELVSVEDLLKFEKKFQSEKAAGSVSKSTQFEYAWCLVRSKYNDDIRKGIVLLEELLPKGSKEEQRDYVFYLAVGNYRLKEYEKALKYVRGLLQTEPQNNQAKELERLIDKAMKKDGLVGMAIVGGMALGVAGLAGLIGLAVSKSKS

Which log2 fold change does the source give for FYB1 isoform 3 (UniProt O15117) here?
Its log2 fold change is -0.017.

For ICMT (UniProt O60725), which log2 fold change is on record?
Its log2 fold change is 0.07.

For GTF3A (UniProt Q92664), which log2 fold change is on record?
Its log2 fold change is -0.072.

Which log2 fold change does the source give for HNRNPUL1 (UniProt M0R247) here?
Its log2 fold change is 0.204.

HOMER1 (UniProt Q86YM7) was tested. Which log2 fold change did it give?
Its log2 fold change is -0.005.

How did the log2 fold change turn out when HNRNPK isoform 3 (UniProt P61978) was run?
The log2 fold change was 0.061.

With FASTKD1 (UniProt Q53R41) as the target, how does the log2 fold change read?
The log2 fold change was 0.204.

For FCHO1 (UniProt O14526), which log2 fold change is on record?
The log2 fold change was 0.022.

Which log2 fold change does the source give for GPKOW (UniProt Q92917) here?
The log2 fold change was 0.

How did the log2 fold change turn out when GREB1 (UniProt Q4ZG55) was run?
Its log2 fold change is 0.037.

Which log2 fold change does the source give for GAPVD1 isoform 6 (UniProt Q14C86) here?
Its log2 fold change is 0.012.

H3-3A (UniProt P84243) was tested. Which log2 fold change did it give?
The log2 fold change was -0.058.

With GAK (UniProt O14976) as the target, how does the log2 fold change read?
The log2 fold change was 0.078.

With GUSB (UniProt P08236) as the target, how does the log2 fold change read?
The log2 fold change was 0.039.

HMG20A (UniProt Q9NP66) was tested. Which log2 fold change did it give?
Its log2 fold change is 0.048.

For GTF2H3 (UniProt Q13889), which log2 fold change is on record?
Its log2 fold change is 0.048.

How did the log2 fold change turn out when FIS1 (UniProt Q9Y3D6) was run?
Its log2 fold change is -0.081.

For GPS2 (UniProt Q13227), which log2 fold change is on record?
Its log2 fold change is 0.039.

GSTM4 (UniProt Q03013) was tested. Which log2 fold change did it give?
Its log2 fold change is -0.027.

HIKESHI (UniProt Q53FT3) was tested. Which log2 fold change did it give?
The log2 fold change was -0.091.

For GAB2 (UniProt Q9UQC2), which log2 fold change is on record?
The log2 fold change was 0.396.

With FCF1 (UniProt Q9Y324) as the target, how does the log2 fold change read?
The log2 fold change was 0.248.

For H2AZ1 (UniProt P0C0S5), which log2 fold change is on record?
Its log2 fold change is -0.021.

For GALNT11 (UniProt Q8NCW6), which log2 fold change is on record?
Its log2 fold change is -0.097.

For IDH3A isoform 2 (UniProt P50213), which log2 fold change is on record?
Its log2 fold change is -0.069.

Which log2 fold change does the source give for FOXO3 (UniProt O43524) here?
The log2 fold change was 0.125.

How did the log2 fold change turn out when HDAC7 isoform 5 (UniProt Q8WUI4) was run?
Its log2 fold change is -0.026.

Compound: c1ccc([C@@H]2C[C@H]2NC2CCNCC2)cc1
Test: as above
Method in brief: as §1

Which log2 fold change does the source give for GTF3A (UniProt Q92664) here?
Its log2 fold change is -0.071.

HNRNPUL1 (UniProt M0R247) was tested. Which log2 fold change did it give?
The log2 fold change was 0.122.

Which log2 fold change does the source give for FMR1 (UniProt Q06787) here?
The log2 fold change was -0.038.

For HOMER1 (UniProt Q86YM7), which log2 fold change is on record?
Its log2 fold change is 0.007.

With FASTKD1 (UniProt Q53R41) as the target, how does the log2 fold change read?
Its log2 fold change is 0.07.

Which log2 fold change does the source give for FCHO1 (UniProt O14526) here?
The log2 fold change was -0.065.

With GPKOW (UniProt Q92917) as the target, how does the log2 fold change read?
The log2 fold change was -0.015.

GREB1 (UniProt Q4ZG55) was tested. Which log2 fold change did it give?
The log2 fold change was -0.1.

How did the log2 fold change turn out when HS1BP3 (UniProt Q53T59) was run?
The log2 fold change was -0.203.

For GEMIN2 (UniProt O14893), which log2 fold change is on record?
Its log2 fold change is 0.025.

GAPVD1 isoform 6 (UniProt Q14C86) was tested. Which log2 fold change did it give?
The log2 fold change was -0.018.

With H3-3A (UniProt P84243) as the target, how does the log2 fold change read?
The log2 fold change was -0.102.

For GAK (UniProt O14976), which log2 fold change is on record?
Its log2 fold change is -0.209.

Which log2 fold change does the source give for FIZ1 (UniProt Q96SL8) here?
The log2 fold change was 0.044.

How did the log2 fold change turn out when GUSB (UniProt P08236) was run?
Its log2 fold change is 0.053.

Which log2 fold change does the source give for HMG20A (UniProt Q9NP66) here?
Its log2 fold change is 0.536 (active).

For GSE1 (UniProt Q14687), which log2 fold change is on record?
Its log2 fold change is 1.45 (active).

With GTF2H3 (UniProt Q13889) as the target, how does the log2 fold change read?
The log2 fold change was 0.017.

For FIS1 (UniProt Q9Y3D6), which log2 fold change is on record?
The log2 fold change was -0.011.

GSTM4 (UniProt Q03013) was tested. Which log2 fold change did it give?
Its log2 fold change is 0.03.

With HIKESHI (UniProt Q53FT3) as the target, how does the log2 fold change read?
Its log2 fold change is -0.027.

With GAB2 (UniProt Q9UQC2) as the target, how does the log2 fold change read?
Its log2 fold change is -0.034.

With H2AZ1 (UniProt P0C0S5) as the target, how does the log2 fold change read?
The log2 fold change was 0.123.

How did the log2 fold change turn out when GALNT11 (UniProt Q8NCW6) was run?
The log2 fold change was -0.027.

For IDH3A isoform 2 (UniProt P50213), which log2 fold change is on record?
Its log2 fold change is -0.059.

With FOXO3 (UniProt O43524) as the target, how does the log2 fold change read?
The log2 fold change was -0.039.

FHOD1 (UniProt Q9Y613) was tested. Which log2 fold change did it give?
Its log2 fold change is -0.034.

For HDAC7 isoform 5 (UniProt Q8WUI4), which log2 fold change is on record?
The log2 fold change was -0.003.
